VACV mCherry inh = vaccinia inhibition (mCherry reporter). Vaccinia virus mCherry reporter infection, fluorescence. 310,000 compounds, 0.63% hits. Potency, µM (series often up to 36.5 µM), for the others: at the highest dose activity change, negative = inhibition, usual class: inhibitors; calls by dose curve; tested in A549 cells; further: potency means the concentration at half of the fitted maximal effect; nearly all actives have a fitted effect of over 35% in size
MARV entry inh = Marburg virus entry inhibition; AID 540276; Potency, µM (titrated, usually from 37.8 µM), for inactives: at the top dose activity change, negative = inhibition, usual class: inhibitors; 300,000 compounds, 1.8% hits; Marburg virus pseudotyped entry inhibition, cell reporter; calls by dose curve; tested in HEK293 cells; further: potency means the concentration at half of the fitted maximal effect
HCMV antiviral = inhibitors of human cytomegalovirus | HFF cells, HCMV-luciferase reporter, 72 h; hits give low values | activity change, negative = inhibition, % at 57.5 µM | 410,000 compounds, 4.5% hits; in the data active means activity change below about -60%; inconclusive means no clear call, values can overlap the other calls; inactive means above about -39%
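Luciferase read-out from HCMV-luciferase-infected HFFs (MOI 1 PFU/cell) 72 h post infection at 37C; compounds added after 16 h cell attachment; activity normalized between buffer-only basal and Salinomycin (10uM) inhibitor controls.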
Lassa entry inh = inhibitors of Lassa virus binding or cell entry; Lassa virus pseudotype entry inhibition, cell reporter; 300,000 compounds, 1.2% hits; AID 540256; Potency, µM (series often up to 37.9 µM), inactives show at the highest dose activity change, negative = inhibition, hits mostly inhibitors; calls by dose curve; tested in HEK293 cells; further: potency means the concentration at half of the fitted maximal effect; nearly all actives have a fitted effect of over 50% in size
FMDV inh = blocks foot and mouth disease virus; AID 1159524; 410,000 compounds, 1.2% hits; FMDV antiviral cell-based qHTS; Potency, µM (highest dose often 57.9 µM), without a hit: top-dose activity change, negative = inhibition, usual class: inhibitors; calls by dose curve; tested in HEK293T cells; further: read-out not given here; potency means the concentration at half of the fitted maximal effect; nearly all actives have a fitted effect of over 45% in size
VACV Venus inh = inhibitors of vaccinia virus (Venus reporter) | Potency, µM (titrated, usually from 36.5 µM), without a hit: top-dose activity change, negative = inhibition, most hits filed as inhibitors | 330,000 compounds, 0.46% hits | AID 720580 | Vaccinia virus Venus reporter expression, fluorescence; calls by dose curve; tested in A549 cells; further: potency means the concentration at half of the fitted maximal effect; nearly all actives have a fitted effect of over 30% in size
* = called active by the depositor; i = inactive; ? = inconclusive; · = no result shown; ! = not active in a repeat; [ ] = remark or other dose. The list is not random: actives were taken first. Their share in the collection is about 6.5%. On the % scale 0 is the no-effect control and ±100 the full control effect.

SMILES	VACV mCherry inh	MARV entry inh	HCMV antiviral	Lassa entry inh	FMDV inh	VACV Venus inh
CN(c1ccc(C(=O)N2CCOCC2)cc1)S(=O)(=O)c1ccc(Cl)cc1	-1.3%	-2.5%	27.4	14.8%	-15.5%	-9.6%
O=C(Nc1ccccc1F)c1nc(S(=O)(=O)Cc2ccccc2F)ncc1Cl	i	?	-108.9*	?	?	?
CC(C)c1ccc(NC(=O)NCc2ccccn2)cc1	·	·	7.4	·	24.4%	·
CC1=C[C@@H](COCc2ccccc2)O[C@@]2(C1)C(=O)N(Cc1ccc(Br)cc1)c1ccccc12	·	3.7%[14.2 µM]	·	?	·	·
COc1cccc(S(=O)(=O)NCc2ccc(C(=O)Nc3ccc(Cl)c(Cl)c3)cc2)c1	·	?	?	-15.4%	?	?
CN1C(=O)C(Cc2nc3ccccc3c(=O)n2-c2ccccc2)c2ccccc21 (stereo unspecified)	·	-2.7%	-22.6	4.6%	-15.4%	·
Cc1c(N2CCCCC2)[nH]c2ccccc12	i	·	-5.5	·	-12.7%	-10.8%
S=C(Nc1ccc(Br)cc1Cl)N1CCCC1	i	-2.7%	65.7	20.6%	51.1%	-13.9%
CC(C)(C)NC(=O)C(c1ccc(F)cc1)N(Cc1cccs1)C(=O)c1ccc(CN2CCOCC2)o1 (stereo unspecified)	-22.1%	2.82µM*	-39.8	8.0%	9.0%	-18.1%
COc1ccc(S(=O)(=O)NC2CC2)cc1Br	·	·	3.3	·	14.0%	·
COc1cc(=O)n2c(c1C(=O)NC(C)c1ccco1)CCN(Cc1cc(C)ccc1C)CC2 (stereo unspecified)	-8.0%	·	·	·	-14.6%	8.0%
CCc1nccc2c1nc(-c1nonc1N)n2CC	·	·	·	25µM*	·	·
Nc1nc2[nH]c(=S)[nH]c2c(=O)[nH]1	-18.1%	·	·	·	·	10.8%
Cc1ccc(NC(=S)N2CCC(c3nc4ccccc4s3)CC2)cc1C	-27.2%	-14.1%	-89.7*	?	·	-16.0%
FC(F)(F)c1nc(NCc2cccnc2)c2ccccc2n1	-14.3%	-14.3%[46.1 µM]	-61.9*	18.2%[46.1 µM]	-24.6%	-12.6%
COC(=O)[C@@]12OC[C@]34[C@H]([C@@H](O)[C@@H]1O)[C@@]1(C)C(=O)C(O[C@@H]5OC(CO)[C@@H](O)[C@@H](O)[C@@H]5O)=C[C@@H](C)[C@@H]1C[C@H]3OC(=O)[C@H](OC(=O)/C=C(\C)C(C)(C)OC(C)=O)[C@@H]24 (stereo partly specified)	8.91µM*	·	·	·	0.0%	8.91µM*
O=c1[nH]cnc2n[nH]nc12	-28.3%	·	·	·	·	-18.0%
O=C(Nc1cccnc1)c1cc2cc(Br)ccc2o1	·	·	133.2	·	-1.2%	·
COc1ccc(NC(=O)Cc2ccc(Cl)cc2)cc1NC(=O)c1ccco1	·	-0.1%	-85.9*	-25.7%	-25.6%	·
COC(=O)C1=C(c2ccccc2OCc2ccccc2)C[C@@H]2CC[C@H]1N2C(=O)NCCOc1ccccc1Cl	-15.1%	1.2%	-72.9*	·	-25.5%	?
Cc1[nH]c2ccccc2c1/C=N/NC(=O)C1CC1(c1ccccc1)c1ccccc1 (stereo unspecified)	?	?	-20.8	?	39.8µM*	11.2µM*
CCC(=O)N(C1=C(NC)C(=O)c2ccccc2C1=O)C(C)C	?	·	-78.3*	·	-17.4%	?
C=CCC[C@H](Cc1ccc(F)cc1)C(=O)O[C@H](CNC(=O)[C@@H](CC=C)CC(=O)N(CCO)Cc1ccccc1)c1ccccc1	2.0%	·	4.5	·	39.8µM*	-18.1%
CNCc1ccccc1Sc1cccc2ccccc12	-19.2%	?	?	?	0.0%	-26.5%
CCCCN=C1NN=C(c2ccc3c(c2)OCCO3)CS1	-15.1%	?	-4.5	7.94µM*	?	-14.1%
SMILES	VACV mCherry inh	MARV entry inh	HCMV antiviral	Lassa entry inh	FMDV inh	VACV Venus inh
O=c1c2ccccc2oc2c1ccc1ccccc12	?	·	·	·	44.9%	?
CCC(=NCCc1c(C)[nH]c2ccc(OC(F)(F)F)cc12)C1=C(O)CC(c2ccccc2)CC1=O (stereo unspecified)	?	?	-23.2	?	?	?
COc1cc(OC)c(C2Nc3ccccc3-c3nnc(SCc4ccccc4)nc3O2)cc1OC (stereo unspecified)	-7.6%	8.4%[46.1 µM]	6.1	18.7%[46.1 µM]	-5.2%	4.7%
Cc1ccc(-n2c(SCC(=O)N/N=C/c3c(C)nn(-c4ccccc4)c3C)nc3ccccc3c2=O)cc1	?	?	-62.8*	-21.8%	0.0%	-14.3%
CCc1ccc(NC(=O)c2ccc3[nH]c(C)c(C)c3c2)cc1	-19.9%	·	0.0	-1.4%[46.1 µM]	-21.0%	0.4%
CCOC(=O)C1CCCN(C(=O)c2cc(Nc3ccc(OC)c(OC)c3)nc3ccccc23)C1 (stereo unspecified)	-19.7%	11.2µM*	43.7	-15.2%	?	-17.1%
c1coc(-c2nc3n(n2)C2(CCCCC2)[C@@H]2CCCC[C@@H]2N3)c1	4.1%	5.7%[46.1 µM]	-10.3	14.7%[46.1 µM]	-23.2%	24.2%
O=C(CN1CCN(c2ccc(O)cc2)CC1)Nc1ccccc1C(=O)NCCc1ccccc1	·	·	-60.5*	·	-19.7%	·
CC(=O)N1CCc2c(sc3c2c(=O)n(CCc2ccccc2)c(=O)n3CC(=O)Nc2ccccc2F)C1	-4.8%	-12.7%[46.1 µM]	?	·	0.3%	8.0%
C[C@]12c3[nH]c4ccccc4c3CCN1C(=O)C(CC(=O)NCC13CC4CC(CC(C4)C1)C3)C[C@@H]2C(=O)N1CCOCC1 (stereo partly specified)	-3.8%	·	-37.9	·	?	?
Cc1ccn2c(Nc3ccccc3)c(-c3ccccn3)nc2c1	2.24µM*	?	0.0	5.8µM*	-26.3%	-14.0%
CCN(CC)C(=O)c1ccc2nc3ccccc3nc2c1	2.24µM*	25.4%	-95.0*	20.9%	45.1%	?
COc1ccccc1CNc1ncnc2c1nc1n2CCCC1	2.0%	?	-13.8	?	-15.8%	3.6%
C=C(C)C(COc1c2occc2cc2ccc(=O)oc12)OC(C)(C)C(O)COc1c2occc2cc2ccc(=O)oc12 (stereo unspecified)	-3.2%	·	-24.9	·	-13.5%	-0.5%
COc1ccc(Oc2ccc(NC(=O)c3ccccc3C)cc2)cc1	-28.6%	-12.6%[46.1 µM]	-85.2*	?	-13.5%	-24.8%
COc1cc2c(C(=O)N3CCN(c4ccccc4)CC3)c(C)oc2cc1Br	?	?	-4.8	?	20µM*	?
C#CC[N+](CC)(CC)CC#Cc1ccccc1	?	9.4%	20.0	1.7%	-15.6%	-26.8%
Cc1ccc(C)n1-c1ccc(-c2ccnc(N)n2)cc1	-25.7%	?	-66.4*	?	?	-12.8%
C[C@H]1COC2=C1C(=O)C(=O)c1c2ccc2c1CCCC2(C)C	11.2µM*	·	·	·	-23.2%	11.2µM*
COC(=O)C1=C(c2ccc(F)cc2OCc2ccccc2)C[C@@H]2CC[C@H]1N2C(=O)NCc1ccc(C)cc1	-3.0%	·	-67.1*	·	-3.5%	?
